Screens deposited in PubChem by The Scripps Research Institute Molecular Screening Center.
Hits are enriched below; roughly 3.5% of the tested compounds scored in any of these assays.
GPR151 ag: activators of human GPR151 | hit rate 1% among 650,000 | Q8TDV0 | PathHunter beta-arrestin GPR151 cells, luminescence | activation, % at 11.2 µM; in the data active = activation above about 4.9%;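 note: 0% = median of compound wells and 100% = cells with positive control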
Target sequence (Q8TDV0 whole entry, looked up): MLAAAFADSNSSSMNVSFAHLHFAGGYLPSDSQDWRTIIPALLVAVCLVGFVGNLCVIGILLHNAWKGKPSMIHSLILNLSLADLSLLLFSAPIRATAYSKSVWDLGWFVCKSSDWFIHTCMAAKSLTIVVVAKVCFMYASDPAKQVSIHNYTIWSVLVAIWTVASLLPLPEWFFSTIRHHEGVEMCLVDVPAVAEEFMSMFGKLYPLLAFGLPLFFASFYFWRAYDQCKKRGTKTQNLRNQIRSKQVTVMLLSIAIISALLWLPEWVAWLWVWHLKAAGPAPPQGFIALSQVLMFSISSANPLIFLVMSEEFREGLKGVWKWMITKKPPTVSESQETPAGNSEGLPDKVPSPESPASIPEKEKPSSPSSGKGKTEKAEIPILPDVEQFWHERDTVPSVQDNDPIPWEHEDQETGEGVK
MITF primary: human MITF inhibition, primary screen; O75030; AlphaScreen MITF homodimerization, bead proximity signal; inhibition, % at 2.6 µM; hit rate 0.91% among 650,000; in the data active = inhibition above about 50%;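 note: 0% = vehicle wells with protein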
FBW7 activator: human FBW7 E3 ligase activation, primary screen; hit rate 0.13% among 650,000; AlphaScreen FBW7–phospho-cyclin E peptide binding, activator screen; normalized activity (activation), % at 26.1 µM; Q969H0; in the data active = normalized activity above about 1.9%;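 note: purified mutant Fbw7 with reduced substrate affinity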
TEAD-YAP block: TEAD-YAP interaction inhibition; HEK-TIYL cells, TEAD-Gal4/YAP UAS-luciferase luminescence; inhibition, % at 9.12 µM; hit rate 1.4% among 640,000; AID 1259422; in the data active = inhibition above about 32%;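 note: 0% = median of test compound wells and 100% = reference inhibitor wells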
GPR151 confirm: confirmation of human GPR151 activators. shares compounds with GPR151 ag. GPR151 PathHunter beta-arrestin cells, luminescence, 90 min; % of EA-reagent control over plate median. activation, % at 11.2 µM. 6,700 tested, under 10 active. AID 1508609;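 active = mean percent activation across replicates above the confirmation screen cutoff of 4.91%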
GPR119 ag: activates human GPR119 in a GPR151 counter-screen; shares compounds with GPR151 ag; GPR119 PathHunter beta-arrestin cells, luminescence, 90 min; 0 = compound-well median, 100 = enzyme-acceptor control; activation, % at 11.2 µM; hit rate 0.3% among 6,700; AID 1508611;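 active = mean percent activation in the counterscreen above 29.09%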;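 note: counterscreen on off-target GPR119 to flag nonselective hits from the GPR151 activator screen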
The depositor's hits bear a star; ! = not active in a repeat.

How did N#C/C(=C\c1cc(Cl)cc(Cl)c1OCc1ccccc1)c1nn(CCO)c(N)c1C#N do in these assays?
GPR151 ag: -1; MITF primary: 3; FBW7 activator: 0; TEAD-YAP block: -11

Results for O=C(NC1CCN(C(=O)NCc2ccccc2)CC1)c1cccc(F)c1 ?
GPR151 ag: 5.6*; MITF primary: -1; FBW7 activator: 0; TEAD-YAP block: -3; GPR151 confirm: 0; GPR119 ag: -6

Results for O=C(O)CN(CCOCCOCCN(CC(=O)O)CC(=O)O)CC(=O)O ?
GPR151 ag: 2; MITF primary: -1; FBW7 activator: 0; TEAD-YAP block: -3

Results for CC(C)(C)c1csc2ncc(C(=O)NOCc3ccccc3)c(=O)n12 ?
GPR151 ag: 0; MITF primary: 8; FBW7 activator: 0; TEAD-YAP block: -1

Results for O=Cc1cc(C(=O)O)cc2c1OCOC2 ?
GPR151 ag: 11*; MITF primary: -7; FBW7 activator: 0; TEAD-YAP block: -4; GPR151 confirm: -1; GPR119 ag: -6

What do the screens show for `Cc1cc(Nc2ccc(N3CCOCC3)cc2)nc(Nc2nccc3ccccc23)n1`?
GPR151 ag: 5.3*; MITF primary: 10; FBW7 activator: 0; TEAD-YAP block: 81*; GPR151 confirm: 1; GPR119 ag: 23

How did OCCNCCCCOc1ccc(OCc2ccccc2)cc1 do in these assays?
GPR151 ag: 6.2*; MITF primary: 5; FBW7 activator: 0; TEAD-YAP block: 6; GPR151 confirm: 0; GPR119 ag: -18

How did COc1ccc(/C=C/C(=O)N(Cc2ccccc2)Cc2ccccc2)cc1 do in these assays?
GPR151 ag: 0; MITF primary: -2; FBW7 activator: 0; TEAD-YAP block: 1

What do the screens show for `COc1cc(NC(=O)Cc2ccc(Cl)cc2)c(OC)cc1Cl`?
GPR151 ag: 0; MITF primary: 50; FBW7 activator: 0; TEAD-YAP block: 3

Results for Nc1c(Cl)cc(NS(=O)(=O)c2ccc3c(c2)OCCO3)cc1Cl ?
GPR151 ag: -1; MITF primary: 3; FBW7 activator: 0; TEAD-YAP block: 7

Results for Cc1cc(C)c2[nH]c(=O)c(CN(CCCO)Cc3nnnn3Cc3ccco3)cc2c1 ?
GPR151 ag: 0; MITF primary: 14; FBW7 activator: 0; TEAD-YAP block: -1

Results for COc1ccc(/C=C2\C(=O)NC(=O)N(c3ccc(Br)cc3)C2=O)c(OC)c1 ?
GPR151 ag: 7.3*; MITF primary: -2; FBW7 activator: 0; TEAD-YAP block: -6; GPR151 confirm: 0; GPR119 ag: 4

Results for COc1ccccc1NC(=O)NNC(=O)CN(C)S(=O)(=O)c1ccc(C)cc1 ?
GPR151 ag: 5.3*; MITF primary: 4; FBW7 activator: 0; TEAD-YAP block: 8; GPR151 confirm: 0; GPR119 ag: 4

Results for C=CCNC(=O)COc1ccc(S(=O)(=O)NC(C)c2ccccc2)cc1Cl (stereo not drawn) ?
GPR151 ag: 2; MITF primary: 0; FBW7 activator: 0; TEAD-YAP block: 0

Results for CC1Sc2cc(S(=O)(=O)CCC(=O)NC3CCCC(C)C3C)ccc2NC1=O (stereo not drawn) ?
GPR151 ag: 5.1*; MITF primary: -2; FBW7 activator: 0; TEAD-YAP block: 15; GPR151 confirm: 1; GPR119 ag: 8

How did CC(=O)NS(=O)(=O)c1ccc(NC(=O)COc2ccc(C)cc2)cc1 do in these assays?
GPR151 ag: 1; MITF primary: -12; FBW7 activator: 0; TEAD-YAP block: 0

Results for O=C(N/N=C/c1ccccc1Br)NC1CCCCC1 ?
GPR151 ag: -1; MITF primary: 6; FBW7 activator: 0; TEAD-YAP block: 5

How did CCOC(=O)C1=C(C)NC2=C(C(=O)C(C(=O)OCC)C(c3cccc(OC)c3)C2)C1c1ccc(Cl)cc1 (stereo not drawn) do in these assays?
GPR151 ag: 0; MITF primary: 1; FBW7 activator: 0; TEAD-YAP block: 5

What do the screens show for `CCC(C(=O)N1CCCCC1)n1ncn2c(cc3occc32)c1=O` (stereo not drawn)?
GPR151 ag: 5.7*; MITF primary: 6; FBW7 activator: 0; TEAD-YAP block: -6; GPR151 confirm: 0; GPR119 ag: 6

Results for CCOc1cccc(CN2CCC(C(=O)NC(C)c3ccccc3)CC2)c1O (stereo not drawn) ?
GPR151 ag: 5.6*; MITF primary: 0; FBW7 activator: 0; TEAD-YAP block: 1; GPR151 confirm: 0; GPR119 ag: 6

Results for CCn1c2ccccc2c2cc(CN3CCN(Cc4ccc(OC)c(OC)c4OC)CC3)ccc21 ?
GPR151 ag: -1; MITF primary: 42; FBW7 activator: 0; TEAD-YAP block: -3

What do the screens show for `C=CCc1cc(/C=C2/C(=O)NC(=O)N(c3ccc(OCC)cc3)C2=O)ccc1O`?
GPR151 ag: 9.3*; MITF primary: 16; FBW7 activator: 0; TEAD-YAP block: 8; GPR151 confirm: 1; GPR119 ag: -2

Results for COc1ccc(CN[C@H]2C[C@H]3C(=O)N[C@@H](CC(C)C)C(=O)N3C2)cc1 ?
GPR151 ag: 0; MITF primary: -1; FBW7 activator: 0; TEAD-YAP block: 14

Results for COc1ccccc1NC(=O)Cn1c(=O)n(Cc2ccc(F)cc2)c(=O)c2cccnc21 ?
GPR151 ag: 1; MITF primary: 5; FBW7 activator: 0; TEAD-YAP block: 16

Results for O=C1CCCN1c1nc(-c2cccs2)cs1 ?
GPR151 ag: 1; MITF primary: 3; FBW7 activator: 0; TEAD-YAP block: -15

What do the screens show for `N[C@H](c1ccc(F)cc1)c1nc2cc(-c3ccncc3)cnc2s1`?
GPR151 ag: -1; MITF primary: -1; FBW7 activator: 0; TEAD-YAP block: -4

Results for COc1cc(NC(=O)Cc2cn(-c3ccc(N4CCC(N5CCOCC5)CC4)nn3)c3ccccc23)cc(OC)c1OC ?
GPR151 ag: -2; MITF primary: -5; FBW7 activator: 0; TEAD-YAP block: -22

Results for Nc1nc2ncc(CNc3ccc(C(=O)N[C@@H](CCC(=O)O)C(=O)O)cc3)nc2c(=O)[nH]1 ?
GPR151 ag: 5.6*; MITF primary: 9; FBW7 activator: 0; GPR151 confirm: 0; GPR119 ag: -2

Results for CCCCc1nnc2sc(NC(=O)c3ccc(F)cc3)nn12 ?
GPR151 ag: 5.6*; MITF primary: -11; FBW7 activator: 0; TEAD-YAP block: 1; GPR151 confirm: 0; GPR119 ag: -7

Results for N#CCCN(Cc1cccnc1)C(=S)NC(=O)c1cccs1 ?
GPR151 ag: 5.6*; MITF primary: 6; FBW7 activator: 0; TEAD-YAP block: 15; GPR151 confirm: -2; GPR119 ag: -3
